The target of assay [1] is Paired box protein Pax-6 (Homo sapiens) (UniProt P26367). As to the kind of experiment: ATG_Pax6_CIS: Attagene CIS-FACTORIAL HepG2 Assay for human Paired Box 6 (PAX6) (AID 2282956). To be noted: HepG2 CIS-FACTORIAL PAX6 reporter transcription, RNA readout; actives raise or lower the signal. Summed up: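 DMSO-referenced bidirectional fits of reporter mRNA fluorescence; HepG2 with transient cis-promoter MRTUs, 24 h post-dose, RT-PCR plus capillary electrophoresis detection.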
Chain of Paired box protein Pax-6 (Homo sapiens) (P26367 whole entry, looked up): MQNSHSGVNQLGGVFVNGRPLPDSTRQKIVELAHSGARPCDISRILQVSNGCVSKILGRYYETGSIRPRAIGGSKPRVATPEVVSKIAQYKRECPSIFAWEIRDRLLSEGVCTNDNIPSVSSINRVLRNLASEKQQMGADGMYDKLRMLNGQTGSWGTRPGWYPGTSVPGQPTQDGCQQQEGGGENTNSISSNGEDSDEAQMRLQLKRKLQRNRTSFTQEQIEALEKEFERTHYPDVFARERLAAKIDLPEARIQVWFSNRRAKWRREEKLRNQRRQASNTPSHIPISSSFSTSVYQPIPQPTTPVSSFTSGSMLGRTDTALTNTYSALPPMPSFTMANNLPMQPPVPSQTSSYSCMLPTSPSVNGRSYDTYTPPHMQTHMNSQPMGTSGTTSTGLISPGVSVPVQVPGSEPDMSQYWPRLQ

Assay [2] can be described thus: ATG_PXRE_CIS: Attagene CIS-FACTORIAL HepG2 Assay for human Pregnane X Receptor Element (PXRE) (AID 2282957). To be noted: HepG2 Attagene CIS-FACTORIAL PXRE reporter, mRNA; actives raise or lower the signal. Put shortly:
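Fluorescent capillary electrophoresis of amplified reporter cDNA gave the signal, collected 24 h after dosing HepG2 cells that held transfected cis-element reporter constructs.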

A short description of assay [3]: ATG_PPRE_CIS: Attagene CIS-FACTORIAL HepG2 Assay for human Peroxisome Proliferator-activated Response Element (PPRE) (AID 2282958). To be noted: HepG2 PPRE cis-element reporter, Attagene transcription factor profiling; actives raise or lower the signal. Put shortly:
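After human HepG2 hepatoma cells were transiently transfected with cis-promoter reporter constructs, they were exposed to test chemicals for 24 hours. Reporter RNA was then reverse-transcribed, PCR-amplified, FAM-labeled, HpaI-digested and quantified by capillary electrophoresis.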

Assay [4] in a line: ATG_RORE_CIS: Attagene CIS-FACTORIAL HepG2 Assay for human RAR-related Orphan Receptor Element (RORE) (AID 2282959). As to conditions: HepG2 Attagene cis-factorial RORE reporter, mRNA; actives raise or lower the signal. Summed up: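 Measured here: transcript induction of a cis-regulated reporter in HepG2 cells transiently transfected via FuGene 6. After 24 h, RNA was processed by RT-PCR and fluorescent capillary electrophoresis; DMSO defined baseline activity.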

Assay [5] deals with Transcription factor Sp1 (Homo sapiens) (UniProt P08047). As to the kind of experiment: ATG_Sp1_CIS: Attagene CIS-FACTORIAL HepG2 Assay for human Specificity Protein 1 (Sp1) (AID 2282961). As to conditions: HepG2 Sp1 cis-reporter transcription, actives raise or lower the signal. Summed up:
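After transient transfection of HepG2 cells with cis-promoter reporter units and 24 h chemical treatment, reporter transcripts were quantified by RT-PCR and capillary electrophoresis fluorescence. Gain- and loss-of-signal fitted against DMSO.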

A short description of assay [6]: ATG_SREBP_CIS: Attagene CIS-FACTORIAL HepG2 Assay for human Sterol Regulatory Element Binding (SREBP) (AID 2282962). As to conditions: HepG2 Attagene cis-factorial SREBP reporter, mRNA; actives raise or lower the signal. Put shortly:
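In this cis-format assay, HepG2 liver cells express reporters controlled by promoter elements responsive to native transcription factors. Exposure lasts 24 h; reporter mRNA fluorescence from capillary electrophoresis gives the signal, fitted bidirectionally against DMSO.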

Assay [7] concerns the target Signal transducer and activator of transcription 3 (Homo sapiens) (UniProt P40763). As to the kind of experiment: ATG_STAT3_CIS: Attagene CIS-FACTORIAL HepG2 Assay for human Signal Transducer and Activator of Transcription 3 (STAT3) (AID 2282963). As to conditions: HepG2, Attagene cis-factorial STAT3 reporter transcription; actives raise or lower the signal. Summed up:
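Uses human liver HepG2 transiently carrying cis-regulated reporter transcription units. Following 24 h dosing, reporter mRNA induction was detected by RT-PCR and capillary electrophoresis, analysed bidirectionally versus DMSO.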

Assay [8] is described as follows: ATG_TA_CIS: Attagene CIS-FACTORIAL HepG2 Assay for human TA Basal Promoter (AID 2282964). As to conditions: HepG2 Attagene CIS-factorial TA basal promoter reporter; actives raise or lower the signal. Put shortly: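 Background-control readout: TA basal promoter reporter mRNA, fitted in both directions relative to DMSO. Measured by RT-PCR and capillary electrophoresis 24 hours after treating HepG2 human liver cells transiently carrying multiplexed cis-regulated reporter constructs.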

The nature of assay [9]: ATG_TGFb_CIS: Attagene CIS-FACTORIAL HepG2 Assay for human Transforming Growth Factor (TGF) (AID 2282967). As to conditions: HepG2 Attagene CIS TGFb reporter, mRNA transcription; actives raise or lower the signal. Summed up:
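Endogenous TGFB1-linked transcription factor activity read as reporter mRNA via RT-PCR and capillary electrophoresis, 24 h after dosing transiently transfected HepG2 cells. Gain or loss of signal fitted relative to DMSO.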

A short description of assay [10]: ATG_VDRE_CIS: Attagene CIS-FACTORIAL HepG2 Assay for human Vitamin D Receptor Element (VDRE) (AID 2282968). As to conditions: HepG2 VDRE cis-reporter transcription, actives raise or lower the signal. Put shortly:
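Transfected HepG2 reporter cells, chemical treatment 24 h. RNA isolated, cDNA amplified with reporter-specific primers, products analysed by capillary electrophoresis. Endpoint fitted in both directions versus DMSO.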

In assay [11] the target is Estrogen receptor (Homo sapiens) (UniProt P03372). Put plainly: ATG_ERa_TRANS: Attagene TRANS-FACTORIAL HepG2 Assay for human Estrogen Receptor alpha (ERa) (AID 2282970; active = hit-call score of the fitted dose curve at least 0.9, where 1 is the maximum). As to conditions: HepG2 Attagene TRANS ERa GAL4 reporter, mRNA. Put shortly:
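One of 30 multiplexed endpoints from a HepG2 TRANS system, this one reports ERa-Gal4-driven reporter mRNA. Transcripts were quantified 24 hours post-dosing by fluorescent RT-PCR and capillary electrophoresis, with activity scored as induction over DMSO.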

The target of assay [12] is Steroid hormone receptor ERR1 (Homo sapiens) (UniProt P11474). As to the kind of experiment: ATG_ERRa_TRANS: Attagene TRANS-FACTORIAL HepG2 Assay for human Estrogen-Related Receptor alpha (ERRa) (AID 2282971; active = hit-call score of the fitted dose curve at least 0.9, where 1 is the maximum). To be noted: HepG2 Attagene TRANS reporter, ERRa transactivation. Put shortly:
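HepG2 cells transiently transfected with multiplexed GAL4-UAS reporter units reading chimeric ERRa-Gal4 activity; 24 h compound exposure. Reporter mRNA measured by RT-PCR, 6-FAM labelling, HpaI digest and capillary electrophoresis; gain of signal fitted versus DMSO baseline.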

The target in assay [13] is X-box-binding protein 1 (Homo sapiens) (UniProt P17861). Put plainly: ATG_Xbp1_CIS: Attagene CIS-FACTORIAL HepG2 Assay for human X-box Binding Protein 1 (XBP1) (AID 2282972). To be noted: HepG2 XBP1 cis-element reporter, Attagene multiplex; actives raise or lower the signal. Put shortly:
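Changes in reporter transcript abundance, read by RT-PCR and capillary electrophoresis, reflect endogenous transcription factor activity. Transfected HepG2 cells received compound for 24 hours; DMSO defined baseline for bidirectional analysis.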

Assay [14] can be described thus: ATG_GAL4_TRANS: Attagene TRANS-FACTORIAL HepG2 Assay for GAL4 (Internal Marker) (AID 2282976; active = hit-call score of the fitted dose curve at least 0.9, where 1 is the maximum). To be noted: HepG2 Attagene TRANS GAL4 internal marker reporter. Summed up:
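HepG2 cells transiently transfected with multiplexed GAL4-UAS reporter constructs were dosed for 24 h. Reporter mRNA was measured by RT-PCR, 6-FAM primer extension, HpaI digestion and capillary electrophoresis, and gain of signal was fitted relative to DMSO.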

Assay [15] addresses Estrogen-related receptor gamma (Homo sapiens) (UniProt P62508). Put plainly: ATG_ERRg_TRANS: Attagene TRANS-FACTORIAL HepG2 Assay for human Estrogen-Related Receptor gamma (ERRg) (AID 2282977; active = hit-call score of the fitted dose curve at least 0.9, where 1 is the maximum;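 note: hits increase reporter signal over DMSO so potencies reflect activators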). As to conditions: HepG2 Attagene TRANS reporter, ERRg transactivation. Summed up:
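Readout: fluorescent reporter-mRNA fragments resolved by capillary electrophoresis after RT-PCR and HpaI cut. Cells: transiently transfected HepG2 carrying GAL4-UAS reporters driven by exogenous NR-Gal4 chimeras, dosed 24 h. Activity fitted upward relative to DMSO baseline.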

Assay [16] in a line: ATG_Sox_CIS: Attagene CIS-FACTORIAL HepG2 Assay for human SRY-box transcription factor (SOX) (AID 2282960). As to conditions: HepG2 Attagene cis-factorial SOX reporter, mRNA; actives raise or lower the signal. Put shortly:
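Using transiently transfected HepG2 cells, reporter transcription driven by cis elements was assessed 24 h after dosing. Signal was fluorescence of capillary-separated RT-PCR products, with DMSO defining baseline activity.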

The nature of assay [17]: ATG_TCF_b_cat_CIS: Attagene CIS-FACTORIAL HepG2 Assay for human T-Cell-Factor with beta-catenin (TCF/b-cat) (AID 2282965). As to conditions: HepG2 TCF/beta-catenin cis-reporter transcription, actives raise or lower the signal. Put shortly: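 In this cis-format system, transfected HepG2 cells report endogenous transcription factor activity. Readout after 24 h exposure is reporter transcript abundance from RT-PCR and capillary electrophoresis, analysed for gain or loss of signal versus DMSO.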

The nature of assay [18]: ATG_TAL_CIS: Attagene CIS-FACTORIAL HepG2 Assay for human TAL Basal Promoter (AID 2282966).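 Note: background control endpoint measuring basal TAL promoter reporter mRNA not a specific factor.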 To be noted: HepG2 Attagene cis-factorial TAL promoter reporter; actives raise or lower the signal. Summed up:
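Transiently transfected HepG2 (cis-regulated reporter units), 24 h treatment, mRNA read by fluorescent CE after RT-PCR; bidirectional fit, DMSO baseline.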

Assay [19] has as its target Nuclear receptor subfamily 1 group I member 3 (Homo sapiens) (UniProt Q14994). As to the kind of experiment: ATG_CAR_TRANS: Attagene TRANS-FACTORIAL HepG2 Assay for human Constitutive Androstane Receptor (CAR) (AID 2282969; active = hit-call score of the fitted dose curve at least 0.9, where 1 is the maximum;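 note: activators raise reporter mRNA above DMSO so AC50 marks induction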). As to conditions: HepG2 Attagene TRANS-FACTORIAL CAR reporter. Summed up:
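Steps: transient transfection of HepG2 with multiple GAL4-UAS reporter units; 24 h compound incubation; RNA isolation, RT-PCR, 6-FAM primer extension, HpaI digest; capillary electrophoresis. Gain-of-signal relative to DMSO negative control.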

Assay [20] can be described thus: ATG_M_19_TRANS: Attagene TRANS-FACTORIAL HepG2 Assay for M19 Transcription Factor (Internal Marker) (AID 2282974; active = hit-call score of the fitted dose curve at least 0.9, where 1 is the maximum). As to conditions: HepG2 Attagene TRANS-FACTORIAL M19 internal marker reporter. Summed up:
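Gain-of-signal in reporter mRNA, relative to DMSO, was scored from capillary electrophoresis fluorescence. HepG2 cells carried transiently transfected multiple reporter transcription units and were incubated with test chemicals for 24 h.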

Inconclusive results are not listed. The source made the active and inactive calls. Rule for the calls, unless noted: active = hit-call score of the fitted dose curve at least 0.9, where 1 is the maximum; inactive = score below 0.9.

What is called AC50 is the concentration giving half of the maximal activity seen.

Chain of Estrogen receptor (Homo sapiens) (P03372 whole entry, looked up, the tested form may be a part): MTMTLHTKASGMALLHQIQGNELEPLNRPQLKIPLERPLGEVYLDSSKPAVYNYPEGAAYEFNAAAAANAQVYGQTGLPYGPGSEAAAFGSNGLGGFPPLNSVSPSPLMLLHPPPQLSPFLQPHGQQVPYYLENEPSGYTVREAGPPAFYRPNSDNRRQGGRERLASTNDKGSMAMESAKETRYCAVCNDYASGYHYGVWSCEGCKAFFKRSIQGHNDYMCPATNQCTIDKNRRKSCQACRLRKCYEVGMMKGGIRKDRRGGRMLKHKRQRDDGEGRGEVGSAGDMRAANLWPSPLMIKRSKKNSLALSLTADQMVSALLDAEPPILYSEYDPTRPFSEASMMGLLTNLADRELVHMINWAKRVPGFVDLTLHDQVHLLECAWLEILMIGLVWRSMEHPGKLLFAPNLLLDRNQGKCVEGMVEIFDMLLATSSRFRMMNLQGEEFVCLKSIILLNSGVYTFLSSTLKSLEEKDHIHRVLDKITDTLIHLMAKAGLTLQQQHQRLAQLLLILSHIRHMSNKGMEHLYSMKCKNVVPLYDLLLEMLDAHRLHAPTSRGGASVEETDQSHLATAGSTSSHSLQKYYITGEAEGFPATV
Chain of Steroid hormone receptor ERR1 (Homo sapiens) (P11474 whole entry, looked up, the tested form may be a part): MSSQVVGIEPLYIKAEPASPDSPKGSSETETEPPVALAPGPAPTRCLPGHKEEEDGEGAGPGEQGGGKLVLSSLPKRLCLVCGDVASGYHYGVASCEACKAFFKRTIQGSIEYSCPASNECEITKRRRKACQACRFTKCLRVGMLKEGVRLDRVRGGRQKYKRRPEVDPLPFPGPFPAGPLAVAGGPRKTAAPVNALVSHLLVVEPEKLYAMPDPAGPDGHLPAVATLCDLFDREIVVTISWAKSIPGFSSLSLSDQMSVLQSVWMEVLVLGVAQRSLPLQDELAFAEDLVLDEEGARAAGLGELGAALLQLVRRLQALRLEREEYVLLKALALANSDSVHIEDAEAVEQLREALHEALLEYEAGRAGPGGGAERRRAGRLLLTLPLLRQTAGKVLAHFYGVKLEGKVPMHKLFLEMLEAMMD
Chain of Signal transducer and activator of transcription 3 (Homo sapiens) (P40763 whole entry, looked up): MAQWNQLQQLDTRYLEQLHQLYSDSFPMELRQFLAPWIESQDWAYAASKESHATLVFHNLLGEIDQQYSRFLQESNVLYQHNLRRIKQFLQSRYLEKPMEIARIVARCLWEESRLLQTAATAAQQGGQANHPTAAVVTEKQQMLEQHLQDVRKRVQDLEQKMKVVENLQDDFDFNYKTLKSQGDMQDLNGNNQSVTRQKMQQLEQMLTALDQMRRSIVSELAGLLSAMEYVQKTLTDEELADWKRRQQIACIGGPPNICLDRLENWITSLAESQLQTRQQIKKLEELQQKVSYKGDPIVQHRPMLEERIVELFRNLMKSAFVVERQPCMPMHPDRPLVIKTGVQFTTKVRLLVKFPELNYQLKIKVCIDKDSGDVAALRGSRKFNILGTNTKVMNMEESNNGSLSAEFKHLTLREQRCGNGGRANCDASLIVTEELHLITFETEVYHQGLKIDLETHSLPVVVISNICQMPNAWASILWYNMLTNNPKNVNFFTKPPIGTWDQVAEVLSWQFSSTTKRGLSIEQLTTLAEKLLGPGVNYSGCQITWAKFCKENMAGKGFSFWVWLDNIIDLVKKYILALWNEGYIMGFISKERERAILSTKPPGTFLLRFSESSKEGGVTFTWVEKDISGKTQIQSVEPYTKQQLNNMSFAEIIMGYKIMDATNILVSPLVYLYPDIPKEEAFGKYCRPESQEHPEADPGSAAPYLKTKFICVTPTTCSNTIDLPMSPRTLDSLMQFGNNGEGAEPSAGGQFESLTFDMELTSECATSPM
Chain of Transcription factor Sp1 (Homo sapiens) (P08047 whole entry, looked up): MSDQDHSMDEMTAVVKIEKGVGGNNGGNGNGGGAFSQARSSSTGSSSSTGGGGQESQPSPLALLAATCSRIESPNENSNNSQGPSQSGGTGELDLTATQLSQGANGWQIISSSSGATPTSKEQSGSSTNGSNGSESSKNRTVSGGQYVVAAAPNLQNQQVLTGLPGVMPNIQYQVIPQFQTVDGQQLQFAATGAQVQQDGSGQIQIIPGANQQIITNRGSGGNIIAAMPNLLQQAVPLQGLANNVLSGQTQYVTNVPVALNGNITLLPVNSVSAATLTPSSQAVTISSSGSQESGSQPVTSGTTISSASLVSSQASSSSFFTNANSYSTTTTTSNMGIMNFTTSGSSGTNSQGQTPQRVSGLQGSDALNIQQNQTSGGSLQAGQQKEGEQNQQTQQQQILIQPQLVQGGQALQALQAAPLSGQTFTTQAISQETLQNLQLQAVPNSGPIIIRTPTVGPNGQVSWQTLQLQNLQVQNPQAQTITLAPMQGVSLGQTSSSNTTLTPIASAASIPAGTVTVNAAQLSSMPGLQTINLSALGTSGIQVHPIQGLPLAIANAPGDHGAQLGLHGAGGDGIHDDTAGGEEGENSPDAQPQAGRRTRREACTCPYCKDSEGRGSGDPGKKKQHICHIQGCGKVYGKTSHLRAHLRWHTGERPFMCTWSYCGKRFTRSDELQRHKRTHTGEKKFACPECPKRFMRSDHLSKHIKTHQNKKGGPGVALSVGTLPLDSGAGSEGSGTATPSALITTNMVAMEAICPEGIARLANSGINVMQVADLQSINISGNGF
Chain of Estrogen-related receptor gamma (Homo sapiens) (P62508 whole entry, looked up, the tested form may be a part): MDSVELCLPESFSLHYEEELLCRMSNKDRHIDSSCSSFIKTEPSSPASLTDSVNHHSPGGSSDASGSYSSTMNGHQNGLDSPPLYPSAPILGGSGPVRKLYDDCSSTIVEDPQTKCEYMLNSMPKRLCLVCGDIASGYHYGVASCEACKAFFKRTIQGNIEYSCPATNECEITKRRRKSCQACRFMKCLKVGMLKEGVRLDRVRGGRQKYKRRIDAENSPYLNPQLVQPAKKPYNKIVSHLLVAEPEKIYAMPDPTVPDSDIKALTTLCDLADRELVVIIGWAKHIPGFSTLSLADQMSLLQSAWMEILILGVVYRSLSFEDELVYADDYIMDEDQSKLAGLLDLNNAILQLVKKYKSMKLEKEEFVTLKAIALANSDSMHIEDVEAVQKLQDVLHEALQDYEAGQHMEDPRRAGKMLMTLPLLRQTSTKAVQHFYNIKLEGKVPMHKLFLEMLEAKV
Chain of Nuclear receptor subfamily 1 group I member 3 (Homo sapiens) (Q14994 whole entry, looked up, the tested form may be a part): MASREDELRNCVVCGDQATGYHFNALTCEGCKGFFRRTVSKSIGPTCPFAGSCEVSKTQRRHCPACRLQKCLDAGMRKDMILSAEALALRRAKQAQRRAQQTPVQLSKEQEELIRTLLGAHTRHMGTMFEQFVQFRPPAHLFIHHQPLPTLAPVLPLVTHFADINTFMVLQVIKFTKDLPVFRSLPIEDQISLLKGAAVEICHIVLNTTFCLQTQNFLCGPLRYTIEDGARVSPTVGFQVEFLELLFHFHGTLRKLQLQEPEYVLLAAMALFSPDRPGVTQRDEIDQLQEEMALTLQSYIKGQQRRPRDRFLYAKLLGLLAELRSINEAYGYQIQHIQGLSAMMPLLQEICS
Chain of X-box-binding protein 1 (Homo sapiens) (P17861 whole entry, looked up): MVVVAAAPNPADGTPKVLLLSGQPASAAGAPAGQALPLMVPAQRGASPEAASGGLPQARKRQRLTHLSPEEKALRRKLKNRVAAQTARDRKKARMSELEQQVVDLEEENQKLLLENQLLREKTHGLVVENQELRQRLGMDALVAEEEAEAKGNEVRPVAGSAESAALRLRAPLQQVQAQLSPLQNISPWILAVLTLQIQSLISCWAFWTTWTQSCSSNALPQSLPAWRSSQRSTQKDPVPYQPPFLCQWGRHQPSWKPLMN

As to `O=C(O)CCCCCCCCCC(=O)O`, the compound was called inactive in assay [1], in assay [2], in assay [3], in assay [4], in [5] and in [6]. Moreover, the compound was classed as inactive in assay [7], in [8], in [9], in assay [10], in assay [12] and in [13]. Further, the compound was classed as inactive in assay [14] and in [15]. In addition, the AC50 in [11] is 22.7 µM (active).
On to `COC=O`, for which the result in assay [1], in assay [2], in assay [3], in [4], in assay [16] and in [7] was inactive. Besides, the outcome in [17], in [18], in assay [9], in [13] and in assay [15] was inactive.
In the case of `C=C1C2CCC(C2)C1(C)C` (configuration not stated), the compound was called inactive in assay [1], in assay [3], in [4], in [5], in [6] and in assay [7]. In addition, the result in assay [8], in assay [17], in [18], in assay [9], in assay [10] and in [19] was inactive. The compound was called inactive in assay [11], in [13], in assay [20] and in [15]. In addition, the AC50 in assay [2] is 31.4 µM (active).
On to `OC1CCCC1`, for which the compound was called inactive in [1], in assay [3], in assay [4], in assay [5], in [6] and in assay [7]. Further, the compound was called inactive in assay [8], in assay [17], in [18], in assay [9], in [10] and in assay [12]. Also, the compound was called inactive in [13], in assay [20], in assay [14] and in assay [15]. For the same compound, in assay [2], the AC50 was 48.8 µM (active).
Take `Nc1ccc(N=Nc2ccccc2)c(N)n1`: the compound was classed as inactive in [1], in assay [2], in [5], in assay [6], in assay [7] and in [8]. Also, the compound was called inactive in [17], in assay [18], in [19] and in assay [20]. The concentration at half-maximal activity (AC50) in assay [3] is 100 µM (active); in assay [4] it was 51.6 µM (active); in assay [10], 68.9 µM (active); in assay [11] it was 27.8 µM (active); in assay [13] it was 70.3 µM (active).
On to `NC(=O)N=NC(N)=O`, for which the result in [1], in assay [2], in [3], in [4], in assay [16] and in [6] was inactive. In addition, the outcome in [7], in assay [8], in assay [18], in assay [10], in [19] and in assay [12] was inactive. Besides, the compound was called inactive in assay [13] and in assay [14].
As to `CCCCCCCC/C=C\CCCCCCCC(=O)O`, the call in [1], in [2], in [3], in assay [4], in assay [5] and in [8] was inactive. The call in [17], in [18], in assay [9], in assay [11], in assay [13] and in assay [14] was inactive.
`CC1=CC[C@H]2C[C@@H]1C2(C)C`: the compound was classed as inactive in assay [1], in assay [2], in assay [3], in assay [4], in [5] and in assay [6]. The outcome in assay [7], in assay [8], in assay [17], in [18], in [10] and in assay [11] was inactive. Moreover, the compound was classed as inactive in assay [13], in assay [20] and in [14].
Turning to `O=C(c1ccccc1)C1CCC1`, the compound was classed as inactive in [1], in assay [2], in [3], in [4], in assay [5] and in [6]. Besides, the compound was called inactive in [7], in assay [8], in assay [17], in assay [18], in [9] and in assay [10]. The result in assay [19], in assay [11], in assay [13] and in assay [14] was inactive.
